Here are results for 24 substances from publication PMC10313818.

Common to all, as to assay: cross-linking mass spectrometry
Holding throughout (details): not determined

The target of test [1] is ACACA (UniProt Q13085).
Test [2] concerns the target COX7C (UniProt P15954).
The target in test [3] is HSDL2 (UniProt Q6YN16).
Test [4] has as its target IDH3G (UniProt P51553).
The target in test [5] is ADCK1 (UniProt Q86TW2).
The target of test [6] is ALDH3A2 (UniProt P51648).
In test [7] the target is APOO (UniProt Q9BUR5).
In test [8] the target is ATP5PF (UniProt P18859).
For test [9], the target named is COQ3 (UniProt Q9NZJ6).
For test [10], the target named is GUF1 (UniProt Q8N442).
Test [11] deals with HADHA (UniProt P40939).
Test [12] addresses MTRF1L (UniProt Q9UGC7).
For test [13], the target named is NOCT (UniProt Q9UK39).
Test [14] has as its target OGDH (UniProt Q02218).
Test [15] addresses OGDHL (UniProt Q9ULD0).
Test [16] deals with PDSS1 (UniProt Q5T2R2).
Chain of PDSS1 (Q5T2R2 whole entry): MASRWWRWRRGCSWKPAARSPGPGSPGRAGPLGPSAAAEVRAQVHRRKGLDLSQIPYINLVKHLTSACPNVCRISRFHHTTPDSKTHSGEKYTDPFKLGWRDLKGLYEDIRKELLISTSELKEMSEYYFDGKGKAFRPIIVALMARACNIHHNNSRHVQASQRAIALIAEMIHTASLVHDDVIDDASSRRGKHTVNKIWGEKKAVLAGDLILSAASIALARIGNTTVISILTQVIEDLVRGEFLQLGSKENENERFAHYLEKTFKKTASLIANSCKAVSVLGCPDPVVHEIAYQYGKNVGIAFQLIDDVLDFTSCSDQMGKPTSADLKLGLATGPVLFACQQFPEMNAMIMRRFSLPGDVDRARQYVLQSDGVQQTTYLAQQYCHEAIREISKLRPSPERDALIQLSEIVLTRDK
For test [17], the target named is PHB2 (UniProt Q99623).
Test [18] has as its target PMPCA (UniProt Q10713).
The target of test [19] is PRDX6 (UniProt P30041).
The target in test [20] is RMND1 (UniProt Q9NWS8).
Test [21] has as its target SAMM50 (UniProt Q9Y512).
Test [22] concerns the target SDHA (UniProt P31040).
Test [23] deals with SIRT3 (UniProt Q9NTG7).
Test [24] concerns the target SLC25A19 (UniProt Q9HC21).
Test [25] deals with SPRYD4 (UniProt Q8WW59).
Chain of SPRYD4 (Q8WW59 whole entry): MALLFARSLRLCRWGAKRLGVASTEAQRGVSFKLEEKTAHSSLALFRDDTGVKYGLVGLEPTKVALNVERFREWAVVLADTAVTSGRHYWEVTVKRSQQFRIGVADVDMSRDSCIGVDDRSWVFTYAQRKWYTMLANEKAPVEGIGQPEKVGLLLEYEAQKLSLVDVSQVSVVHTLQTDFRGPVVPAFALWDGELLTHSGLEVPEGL
The target of test [26] is TBRG4 (UniProt Q969Z0).
Test [27] has as its target TUFM (UniProt P49411).

Chain of BCKDHB, P21953 (P21953 whole entry): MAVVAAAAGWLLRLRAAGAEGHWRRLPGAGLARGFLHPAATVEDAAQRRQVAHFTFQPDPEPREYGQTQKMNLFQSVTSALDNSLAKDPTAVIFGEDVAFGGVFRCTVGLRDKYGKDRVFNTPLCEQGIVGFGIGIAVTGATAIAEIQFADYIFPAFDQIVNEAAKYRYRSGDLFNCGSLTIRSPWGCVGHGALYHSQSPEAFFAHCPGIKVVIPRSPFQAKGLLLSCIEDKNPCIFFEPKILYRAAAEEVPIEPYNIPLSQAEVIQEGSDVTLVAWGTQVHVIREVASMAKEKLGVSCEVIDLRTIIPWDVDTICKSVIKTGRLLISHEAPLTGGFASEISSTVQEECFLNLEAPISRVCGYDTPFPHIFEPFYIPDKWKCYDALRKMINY
Chain of PMPCA (Q10713 whole entry): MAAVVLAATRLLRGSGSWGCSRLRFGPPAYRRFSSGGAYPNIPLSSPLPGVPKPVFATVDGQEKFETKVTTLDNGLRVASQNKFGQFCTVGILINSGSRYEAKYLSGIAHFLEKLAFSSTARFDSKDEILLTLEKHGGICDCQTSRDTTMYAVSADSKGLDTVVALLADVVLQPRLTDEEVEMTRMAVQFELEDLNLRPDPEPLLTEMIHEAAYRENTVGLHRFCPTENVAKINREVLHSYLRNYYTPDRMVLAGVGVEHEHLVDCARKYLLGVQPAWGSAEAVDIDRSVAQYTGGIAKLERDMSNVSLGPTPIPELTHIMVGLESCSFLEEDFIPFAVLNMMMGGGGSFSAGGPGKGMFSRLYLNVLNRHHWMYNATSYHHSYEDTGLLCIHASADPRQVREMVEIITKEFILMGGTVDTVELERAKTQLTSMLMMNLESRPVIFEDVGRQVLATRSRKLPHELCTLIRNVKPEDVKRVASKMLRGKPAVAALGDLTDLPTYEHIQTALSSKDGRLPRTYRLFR
Chain of VDAC2, P45880 (P45880 whole entry): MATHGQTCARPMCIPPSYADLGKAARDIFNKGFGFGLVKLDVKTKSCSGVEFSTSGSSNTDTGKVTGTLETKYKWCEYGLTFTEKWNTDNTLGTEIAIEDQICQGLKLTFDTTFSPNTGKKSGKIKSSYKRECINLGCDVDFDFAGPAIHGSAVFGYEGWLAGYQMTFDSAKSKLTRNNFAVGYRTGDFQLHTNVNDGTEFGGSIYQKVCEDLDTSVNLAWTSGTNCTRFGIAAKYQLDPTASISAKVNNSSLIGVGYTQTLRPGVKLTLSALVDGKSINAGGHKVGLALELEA
Chain of TOMM20, Q15388 (Q15388 whole entry): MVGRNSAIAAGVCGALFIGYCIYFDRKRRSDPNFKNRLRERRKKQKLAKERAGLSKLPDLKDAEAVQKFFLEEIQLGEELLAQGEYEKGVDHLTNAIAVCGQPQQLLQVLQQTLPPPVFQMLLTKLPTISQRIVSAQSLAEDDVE
Chain of BCL2, P10415 (P10415 whole entry): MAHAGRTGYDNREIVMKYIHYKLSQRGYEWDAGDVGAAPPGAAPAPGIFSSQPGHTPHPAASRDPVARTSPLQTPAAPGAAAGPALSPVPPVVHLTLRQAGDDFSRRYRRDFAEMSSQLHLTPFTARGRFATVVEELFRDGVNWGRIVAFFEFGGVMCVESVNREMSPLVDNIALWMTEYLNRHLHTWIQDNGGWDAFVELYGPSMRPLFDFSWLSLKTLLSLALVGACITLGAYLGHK
Chain of DHX30, Q7L2E3 (Q7L2E3 whole entry): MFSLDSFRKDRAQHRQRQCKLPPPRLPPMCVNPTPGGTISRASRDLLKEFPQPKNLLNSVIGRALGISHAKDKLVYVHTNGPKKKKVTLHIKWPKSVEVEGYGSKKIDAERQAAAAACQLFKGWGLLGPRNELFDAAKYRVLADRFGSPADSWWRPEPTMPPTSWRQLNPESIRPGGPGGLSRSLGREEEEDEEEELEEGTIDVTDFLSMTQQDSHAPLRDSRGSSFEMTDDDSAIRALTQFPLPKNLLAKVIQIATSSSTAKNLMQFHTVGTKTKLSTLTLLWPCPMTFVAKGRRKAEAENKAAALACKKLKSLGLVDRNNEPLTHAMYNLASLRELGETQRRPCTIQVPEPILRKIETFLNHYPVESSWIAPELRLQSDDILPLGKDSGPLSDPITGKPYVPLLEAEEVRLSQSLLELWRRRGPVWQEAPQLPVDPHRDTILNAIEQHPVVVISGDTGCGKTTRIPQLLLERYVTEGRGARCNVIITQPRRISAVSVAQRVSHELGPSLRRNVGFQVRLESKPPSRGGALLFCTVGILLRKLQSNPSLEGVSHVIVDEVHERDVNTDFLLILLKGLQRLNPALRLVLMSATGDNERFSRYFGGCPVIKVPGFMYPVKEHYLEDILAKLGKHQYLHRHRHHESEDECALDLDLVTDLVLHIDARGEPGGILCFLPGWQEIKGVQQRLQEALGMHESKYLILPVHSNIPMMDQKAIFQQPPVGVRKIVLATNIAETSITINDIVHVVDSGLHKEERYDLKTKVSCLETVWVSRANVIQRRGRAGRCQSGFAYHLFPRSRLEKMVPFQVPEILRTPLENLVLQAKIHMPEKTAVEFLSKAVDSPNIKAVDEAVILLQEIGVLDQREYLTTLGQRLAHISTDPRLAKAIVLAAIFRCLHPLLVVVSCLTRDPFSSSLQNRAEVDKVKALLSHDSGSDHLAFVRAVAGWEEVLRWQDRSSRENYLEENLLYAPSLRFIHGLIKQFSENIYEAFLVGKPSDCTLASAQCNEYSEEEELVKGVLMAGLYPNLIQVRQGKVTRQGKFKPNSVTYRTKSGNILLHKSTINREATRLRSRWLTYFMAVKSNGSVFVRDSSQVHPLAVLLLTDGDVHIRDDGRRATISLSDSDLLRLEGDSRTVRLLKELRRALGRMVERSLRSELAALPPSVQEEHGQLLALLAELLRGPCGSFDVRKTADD
Chain of HSDL2 (Q6YN16 whole entry): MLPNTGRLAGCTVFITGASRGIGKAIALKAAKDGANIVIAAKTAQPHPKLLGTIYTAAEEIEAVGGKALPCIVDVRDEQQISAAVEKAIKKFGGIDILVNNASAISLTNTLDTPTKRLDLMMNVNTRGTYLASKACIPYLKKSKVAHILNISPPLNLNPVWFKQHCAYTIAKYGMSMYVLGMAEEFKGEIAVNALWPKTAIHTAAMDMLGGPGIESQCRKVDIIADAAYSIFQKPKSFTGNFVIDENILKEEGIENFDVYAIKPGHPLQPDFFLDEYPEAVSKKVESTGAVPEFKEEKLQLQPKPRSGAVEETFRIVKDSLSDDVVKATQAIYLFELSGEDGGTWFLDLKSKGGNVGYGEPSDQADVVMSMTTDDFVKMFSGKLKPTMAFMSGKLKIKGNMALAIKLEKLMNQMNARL
Chain of COX5B, P10606 (P10606 whole entry): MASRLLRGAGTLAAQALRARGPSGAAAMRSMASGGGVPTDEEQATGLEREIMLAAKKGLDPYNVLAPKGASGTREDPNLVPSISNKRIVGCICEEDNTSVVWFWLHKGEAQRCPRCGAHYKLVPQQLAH
Chain of PMPCB, O75439 (O75439 whole entry): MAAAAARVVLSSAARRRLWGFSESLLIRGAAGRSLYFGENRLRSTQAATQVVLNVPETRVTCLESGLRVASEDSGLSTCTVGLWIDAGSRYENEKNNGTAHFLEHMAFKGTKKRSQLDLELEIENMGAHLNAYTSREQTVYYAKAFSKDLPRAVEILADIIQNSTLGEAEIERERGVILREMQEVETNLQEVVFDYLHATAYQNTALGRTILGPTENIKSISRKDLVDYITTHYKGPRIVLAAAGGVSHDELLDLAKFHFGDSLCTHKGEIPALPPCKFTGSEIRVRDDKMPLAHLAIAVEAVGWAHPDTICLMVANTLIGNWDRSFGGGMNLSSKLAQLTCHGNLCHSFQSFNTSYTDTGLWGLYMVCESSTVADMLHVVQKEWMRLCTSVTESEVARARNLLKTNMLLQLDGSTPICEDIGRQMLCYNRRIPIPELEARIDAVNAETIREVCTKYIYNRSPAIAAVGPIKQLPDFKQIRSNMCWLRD
Chain of PDHA1, P08559 (P08559 whole entry): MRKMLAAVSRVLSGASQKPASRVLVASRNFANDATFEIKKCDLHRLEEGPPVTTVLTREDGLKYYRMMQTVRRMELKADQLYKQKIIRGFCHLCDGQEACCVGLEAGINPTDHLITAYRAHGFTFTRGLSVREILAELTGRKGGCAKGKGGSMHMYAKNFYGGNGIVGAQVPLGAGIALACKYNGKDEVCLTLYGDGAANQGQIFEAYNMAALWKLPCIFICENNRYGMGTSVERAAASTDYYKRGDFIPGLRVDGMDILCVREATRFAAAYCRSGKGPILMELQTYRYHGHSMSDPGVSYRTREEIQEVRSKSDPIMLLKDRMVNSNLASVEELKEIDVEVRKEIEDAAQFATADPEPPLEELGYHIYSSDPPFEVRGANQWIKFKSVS
Chain of NDUFC1, O43677 (O43677 whole entry): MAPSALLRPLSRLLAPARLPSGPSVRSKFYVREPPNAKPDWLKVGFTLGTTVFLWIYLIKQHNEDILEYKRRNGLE

As for HSPD1, P10809, the cross-linked residues result in test [1] was “K58 - K2167”; in [2], “K58 - K34”; in [3] it was “K418 - K304”; in [4] it was “K31 - K214”.

Turning to NDUFC1, O43677, the cross-linked residues result in [5] is given as “K28 - K325”.

On to HADHA, P40939, for which, in [6], the cross-linked residues entry is given as “K254 - M1”.

GUF1, Q8N442: in test [7], the cross-linked residues entry is on record as “K351 - K27”.

For the substance ATP5PD, O75947, the cross-linked residues entry in test [8] is given as “K63 - K79”.

As for DHX30, Q7L2E3, the cross-linked residues result in test [9] is recorded as “K303 - K196”.

As for ACADM, P11310, in test [10], the cross-linked residues entry is “K144 - K664”.

Turning to BCL2, P10415, the cross-linked residues entry in test [11] is given as “M1 - K254”.

On to TOMM20, Q15388, for which the cross-linked residues result in test [12] is “K56 - K74”.

As for ALDH4A1, P30038, in test [13], the cross-linked residues entry is listed as “K93 - M1”.

As to VDAC1, P21796, the cross-linked residues entry in [14] is reported as “K61 - K999”.

As to PDHA1, P08559, in [15], the cross-linked residues result is “K40 - K525”.

As to NDUFV3, P56181, the cross-linked residues result in test [16] is given as “M1 - K91”.

Regarding PHB1, P35232, in [17], the cross-linked residues result is “K202 - K216”.

With PMPCB, O75439, the cross-linked residues result in [18] is “K148 - K64”.

As for COX5B, P10606, in test [19], the cross-linked residues entry is given as “K57 - K63”.

As for BCKDHB, P21953, the cross-linked residues result in test [20] is reported as “K381 - K145”.

VDAC2, P45880: in test [21], the cross-linked residues result was “K74 - G2”.

Consider SNAP29, O95721, for which, in test [22], the cross-linked residues entry was “K124 - K517”.

MACROD1, Q9BQ69: in [23], the cross-linked residues entry is reported as “K99 - K399”.

Take BPHL, Q86WA6: in test [24], the cross-linked residues entry was “V2 - V2”.

Turning to ATP5F1D, P30049, in test [25], the cross-linked residues entry is on record as “K136 - K33”.

In the case of ACSM4, P0C7M7, in test [26], the cross-linked residues entry is reported as “K542 - K576”.

Consider ACACB, O00763, for which the cross-linked residues result in [27] is reported as “K1705 - K259”.
